PubChem BioAssay (EPA / NIEHS)
Activity calls are given as the source filed them. Rule for the calls: active = hit-call score of the fitted dose curve at least 0.9, where 1 is the maximum; inactive = score below 0.9.

Experiments:
[1] = BSK_BT_PBMCCytotoxicity: PBMC Cytotoxicity Assessment in the BioMAP Diversity Plus: BT Assay (AID 2284225); settings: primary human B cells with PBMC;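 note: PBMC viability measured by Alamar Blue dye reduction fluorescence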
Outline: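 75,000 cells/well; cpd 1 h → SEB + TSST-1 (20 ng/mL final each) → 90 h → Alamar Blue 6 h → fluor. 546/580 nm. DMSO = neg. control/baseline.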

[2] = read-out: Secreted IgG (sIgG), gene 3500; assay: BSK_BT_sIgG: BioMAP Diversity Plus: BT Assay for Secreted IgG (sIgG) Biomarker Activity (AID 2284226); settings: primary human B cells with PBMC
Outline: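 Secreted IgG from a human primary B cell–PBMC co-culture was measured by ELISA 24 hours after dosing, with DMSO defining baseline activity.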

[3] = BSK_BT_Bcell_Proliferation: Viability Assessment in the BioMAP Diversity Plus: BT Assay for B cell Proliferation (AID 2284227); settings: primary human B cells with PBMC
Outline: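 Using a human primary B cell–PBMC co-culture, the assay measures total protein by sulforhodamine B absorbance as a gauge of proliferation after 72 h. Analysis followed the positive fitting direction with DMSO as baseline.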

[4] = read-out: Interleukin 6 (IL6), IL6 (gene 3569); assay: BSK_BT_xIL6: BioMAP Diversity Plus: BT Assay for Interleukin 6 (IL6) Biomarker Activity (AID 2284228); settings: primary human B cells with PBMC
Outline: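 IL-6 secretion measured (Luminex xMAP) in human primary B cell + PBMC co-culture at 24 h of chemical exposure; DMSO served as negative control and activity baseline, with curves fitted for increase.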

[5] = read-out: Interleukin 17A (IL17A), IL17A (gene 3605); assay: BSK_BT_xIL17A: BioMAP Diversity Plus: BT Assay for Interleukin 17A (IL17A) Biomarker Activity (AID 2284229); settings: primary human B cells with PBMC
Outline: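 Human primary B cells plus PBMC, treated 24 h with chemicals; supernatant IL-17A quantified on Luminex xMAP beads. Gain of signal over DMSO control scored as activity.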

[6] = read-out: Tumor necrosis factor (Homo sapiens) (UniProt P01375); assay: BSK_BT_xTNFa: BioMAP Diversity Plus: BT Assay for Tumor necrosis factor alpha (TNF-alpha) Biomarker Activity (AID 2284230); settings: primary human B cells with PBMC
Outline: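 Endpoint derived in the positive direction versus DMSO vehicle. Cells: B cells together with PBMC, exposed 24 h before TNF-alpha in the medium was read on the Luminex xMAP platform.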

[7] = read-out: Vascular cell adhesion molecule 1 (VCAM1), VCAM1 (gene 7412); assay: BSK_MyoF_VCAM1: BioMAP Diversity Plus: MyoF Assay for Vascular cell adhesion molecule 1 (VCAM1) Biomarker Activity (AID 2284231); settings: primary human lung fibroblasts
Outline: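 VCAM-1 levels, lung fibroblasts, ELISA, 24 h exposure, increase scored relative to DMSO.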

[8] = read-out: Collagen I, COL1A1 (gene 1277); assay: BSK_MyoF_CollagenI: BioMAP Diversity Plus: MyoF Assay for Collagen I Biomarker Activity (AID 2284238); settings: primary human lung fibroblasts
Outline: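 Measured by ELISA: Collagen I from human lung fibroblasts 24 h after compound addition, analysed for signal gain with DMSO as baseline; overt toxicity read from SRB staining of parallel cultures at the same time.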

[9] = read-out: Collagen III, COL3A1 (gene 1281); assay: BSK_MyoF_CollagenIII: BioMAP Diversity Plus: MyoF Assay for Collagen III Biomarker Activity (AID 2284239); settings: primary human lung fibroblasts
Outline: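 Multiplexed cell assay in lung fibroblasts, harvested at 24 h post-dose. Collagen III detected by ELISA, with positive-direction fitting relative to DMSO vehicle.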

[10] = read-out: Interleukin 17F (IL17F), IL17F (gene 112744); assay: BSK_BT_xIL17F: BioMAP Diversity Plus: BT Assay for Interleukin 17F (IL17F) Biomarker Activity (AID 2284243); settings: primary human B cells with PBMC
Outline: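 Luminex readout of IL-17F secretion, 24 h; cells: human B cells with PBMC; positive-direction analysis, DMSO control.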

[11] = read-out: Actin alpha 1 (ACTA1), ACTA1 (gene 58); assay: BSK_MyoF_ACTA1: BioMAP Diversity Plus: MyoF Assay for Actin alpha 1 (ACTA1) Biomarker Activity (AID 2284244); settings: primary human lung fibroblasts
Outline: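 Measured by ELISA: alpha-smooth muscle actin in human primary lung fibroblasts 24 h after dosing, with DMSO as baseline and upward signal change as the fitted direction.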

[12] = UKN4_HCS_LUHMES_cell_viability: Viability Assessment in the University of Konstanz (UKN) Leist Lab Neurite Outgrowth Assay in human LUHMES cells (UKN4) (AID 2284232)
Outline: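 Human dopaminergic-model LUHMES neurons were exposed to chemicals for 24 h after a 2-day differentiation. Viability was scored by imaging Hoechst H-33342 staining, with activity fitted in both directions relative to DMSO controls.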

[13] = UKN2_HCS_IMR90_cell_viability: Viability Assessment in the University of Konstanz (UKN) Leist Lab Neural Crest Cell Migration Assay in human induced IMR90 Pluripotent Stem Cells (UKN2) (AID 2284233);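 note: viability of neural crest cells differentiated from IMR90 iPSC measured by calcein-AM fluorescence imaging; cells exposed to compound for 24 h after a 24 h migration phase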
Outline: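 iPSC-derived (IMR90) neural crest cells seeded around silicone stoppers on PLO/laminin/fibronectin; after 24 h migration in N2-S with EGF/FGF, chemical added for 24 h. Calcein-AM/Hoechst stained 30 min, high-content imaged; bidirectional fit versus DMSO.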

Measured: AC50

Chain of Tumor necrosis factor (Homo sapiens) (P01375 whole entry, looked up): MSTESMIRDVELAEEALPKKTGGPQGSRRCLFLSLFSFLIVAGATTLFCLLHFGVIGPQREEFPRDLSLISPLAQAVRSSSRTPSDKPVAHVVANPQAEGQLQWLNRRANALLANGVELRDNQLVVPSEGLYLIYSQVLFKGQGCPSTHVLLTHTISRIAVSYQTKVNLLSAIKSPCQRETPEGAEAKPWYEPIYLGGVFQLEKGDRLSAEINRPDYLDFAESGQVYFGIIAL

CC(C=O)Cc1ccc2c(c1)OCO2 (stereo unspecified)
not listed: [12] | [13]
inactive: all other assays above

Oc1ccc(Cc2ccc(O)cc2)cc1
not listed: [12] | [13]
inactive: all other assays above

Nc1ccc(N)cc1
not listed: [12] | [13]
inactive: all other assays above

C=CC(Cl)CCl (stereo unspecified)
active: [7] 4.05 µM | [8] 0.0855 µM
not listed: [12] | [13]
inactive: all other assays above

O=S1OC[C@@H]2[C@H](CO1)[C@]1(Cl)C(Cl)=C(Cl)[C@@]2(Cl)C1(Cl)Cl (stereo partly specified)
inactive: [13]
active: [12] 27 µM

NC(=O)CCl
not listed: [12] | [13]
inactive: all other assays above

CCOC(=O)CCN(SN(C)C(=O)Oc1cccc2c1OC(C)(C)C2)C(C)C
active: [1] 25.9 µM | [2] 27.5 µM | [3] 28.9 µM | [4] 33.4 µM | [5] 26.5 µM | [6] 36.7 µM | [7] 33.1 µM | [10] 30 µM | [11] 29.3 µM
inactive: [8] | [9]

Cc1cc(C(C)(C)c2ccc(O)c(C)c2)ccc1O
active: [2] 10 µM | [7] 16.4 µM | [8] 15.4 µM | [9] 15.1 µM | [11] 19 µM
not listed: [12] | [13]
inactive: all other assays above

O=C1C=CC(=O)c2ccccc21
active: [1] 0.686 µM | [2] 0.251 µM | [3] 0.825 µM | [4] 0.499 µM | [5] 0.482 µM | [6] 0.812 µM | [7] 3.72 µM | [8] 4.3 µM | [9] 4.13 µM | [10] 0.61 µM | [11] 4.42 µM

O=S(=O)(c1ccc(Cl)cc1)c1cc(Cl)c(Cl)cc1Cl
active: [2] 20 µM | [3] 30.1 µM | [10] 25.1 µM
not listed: [12] | [13]
inactive: all other assays above

CCCCCCCCCCCCN(C)C
not listed: [12] | [13]
inactive: all other assays above

N#CCCC(Br)(C#N)CBr (stereo unspecified)
active: [1] 9.18 µM | [2] 7.61 µM | [3] 6.35 µM | [4] 9.34 µM | [5] 7.96 µM | [6] 11.1 µM | [7] 13.9 µM | [8] 25.7 µM | [9] 24.8 µM | [10] 9.32 µM | [11] 12 µM

Cc1cccc(OP(=O)(Oc2cccc(C)c2)Oc2cccc(C)c2)c1
not listed: [12] | [13]
inactive: all other assays above

c1ccc2sc(SNC3CCCCC3)nc2c1
inactive: [4] | [7] | [8] | [9] | [11]
active: [1] 30.8 µM | [2] 32 µM | [3] 29.3 µM | [5] 20 µM | [6] 37.6 µM | [10] 32.1 µM

Cc1c([N+](=O)[O-])c(C)c([N+](=O)[O-])c(C(C)(C)C)c1[N+](=O)[O-]
active: [7] 20 µM | [8] 32.1 µM | [10] 28.1 µM | [11] 33 µM
not listed: [12] | [13]
inactive: all other assays above
